Calls of active or inactive are those of the source. Rule for the calls: active = hit-call score of the fitted dose curve at least 0.9, where 1 is the maximum; inactive = score below 0.9.
read-out: Tumor necrosis factor receptor superfamily member 6 (Homo sapiens) (UniProt P25445); assay: LTEA_HepaRG_FAS: Life Technologies and Expression Analysis (LTEA) Assay for Fas cell surface death receptor (FAS) using HepaRG (AID 2283447); conditions: mRNA level, 48 h; actives raise or lower the signal
Summary of the method: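 Differentiated HepaRG cells in serum-free induction medium were exposed 48 h to 8 half-log concentrations up to 100 uM in 0.5% DMSO, in duplicate. FAS mRNA was measured by qRT-PCR normalised to ACTB, GAPDH and POLR2A; bidirectional fit versus DMSO.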

Row | Compound | outcome | AC50
1 | C=C(C)C(=O)OCCC(F)(F)C(F)(F)C(F)(F)C(F)(F)C(F)(F)C(F)(F)F | inactive | 
2 | CC(O)CO (stereo unspecified) | inactive | 
3 | CCCCOCCO | inactive | 
4 | OC1CCCCC1 | inactive | 
5 | N#C[C@@H]1CC(F)(F)CN1C(=O)CNC1CC2CCC(C1)N2c1ncccn1 (stereo partly specified) | inactive | 
6 | COCC(C)OCC(C)O (stereo unspecified) | inactive | 
7 | Cc1cc(C)c(O)c(C)c1 | inactive | 
8 | ClC1=C(Cl)C(Cl)(Cl)C(Cl)=C1Cl | inactive | 
9 | CCCCC(CC)COC(=O)CCCCC(=O)OCC(CC)CCCC (stereo unspecified) | inactive | 
10 | COCC(C)O (stereo unspecified) | inactive | 
11 | CCCCCCCC(=O)O | inactive | 
12 | CCCCCCCCCCCCc1ccccc1S(=O)(=O)O |  | 50 µM (active)
13 | CCN(CC)CCNc1ccc(CNC=O)c2sc3ccc(OC)cc3c(=O)c12 | inactive | 
14 | c1ccc2c(c1)Cc1ccccc1-2 | inactive | 
15 | CC(C)(C)c1cc(C(C)(C)C)c(O)c(C(C)(C)C)c1 | inactive | 
16 | CCC(C)(C)C1CCC(O)CC1 (stereo unspecified) | inactive | 

Row | Compound | outcome | AC50
17 | CCCCCCCCOC(=O)CCCCCCCCC(=O)OCCCCCCCC | inactive | 
18 | CC(C)(C)c1cccc(C(C)(C)C)c1O | inactive | 
19 | CC[C@H](c1ccc(O)cc1)[C@@H](CC)c1ccc(O)cc1 |  | 89.3 µM (active)
20 | CCCOc1sc(C(=O)N2CCC(c3cc(CN)ccc3F)CC2)c(C)c1Br | inactive | 
21 | CN(C)C=O | inactive | 
22 | CC(=O)NC1(c2cccc(F)c2)CCN(CC[C@@]2(c3ccc(Cl)c(Cl)c3)CN(c3ccccc3)C(=O)CO2)CC1 |  | 71.9 µM (active)
23 | CC(=O)CC(C)(C)O | inactive | 
24 | OCCC(F)(F)C(F)(F)C(F)(F)C(F)(F)C(F)(F)C(F)(F)C(F)(F)C(F)(F)F | inactive | 
25 | CCCCCCC(=O)O | inactive | 
26 | CCCCCCCCCCCCN1CCCC1=O | inactive | 
27 | NC(=O)N1C(=O)C(C(=O)c2cc(Cl)cs2)c2cc(F)c(Cl)cc21 (stereo unspecified) | inactive | 
28 | CC(C)(C)CC(C)(C)c1ccc(O)c(-n2nc3ccccc3n2)c1 | inactive | 
29 | OCCC(F)(F)C(F)(F)C(F)(F)C(F)(F)C(F)(F)C(F)(F)F | inactive | 
30 | CC(C)CCCCCCOC(=O)CCCCC(=O)OCCCCCCC(C)C | inactive | 
31 | Cc1cc(CCN2CCN(c3nsc4ccccc34)CC2)cc2c1NC(=O)CC2(C)C | inactive | 

— PubChem BioAssay (EPA / NIEHS)
